# HT1080NT lethal: kills 2HG-producing HT-1080-NT fibrosarcoma cells. Potency, µM (titrated, usually from 46.1 µM), for the others: top-dose activity, negative = less viability, usual class: cytotoxic. HT-1080-NT fibrosarcoma viability, CellTiter-Glo ATP luminescence, 48 h. 360,000 tested, 1.6% active;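 note: NT is the 2HG producing partner of a matched IDH1 knockdown line; 0% = DMSO-treated cells and -100% = media-only wells without cells; nearly all actives have a fitted effect of over 55% in size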
#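 Compounds were tested in concentration-response format on HT-1080-NT cells for 48 hours at 37 degrees C. Cell viability came from CellTiter-Glo luminescence; curves were classified by r2, response magnitude and activity.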
# KB-3-1 cytotox: KB-3-1 parental cell cytotoxicity | KB-3-1 viability, CellTiter-Glo ATP luminescence, 72 h | Potency, µM (highest dose often 46.1 µM), usual class: cytotoxic | 400,000 tested, 1.4% active; note: % is set by controls: 0 for no effect and ±100 for the full control effect; nearly all actives have a fitted effect of over 60% in size
#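 Screening of KB-3-1 cells (DMEM, 10% FBS, phenol-red free) ran from lowest to highest compound concentration; after 72 h at 37 °C viability was read luminescently and curves fitted.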
# SW480 rerep: induces DNA re-replication in SW480 colon adenocarcinoma cells. SW480 DNA re-replication, Hoechst DNA content imaging, 48 h. Potency, µM (highest dose often 46.1 µM), for the others: top-dose re-replication activation, usual class: activators. 340,000 tested, 1.8% active. AID 624297; note: % of control where 0% means no effect; nearly all actives have a fitted effect of over 55% in size
#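 Cells (250 per well) received 23 nL compound or DMSO by pin tool and were kept 48 hr at 37 C, 5% CO2. Nuclei were then stained with Hoechst for 40 min and scanned for DNA content.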
# MCF10A rerep: induces DNA re-replication in MCF 10a normal breast cells. MCF 10A DNA re-replication, Hoechst nuclear intensity, 48 h. Potency, µM (doses to about 46.1 µM), inactives show at the highest dose activity, positive = re-replication, hits mostly activators. 350,000 tested, 2.9% active; note: % of control where 0% means no effect; nearly all actives have a fitted effect of over 50% in size
# KB-V1 MDR tox: KB-V1 MDR subline cytotoxicity | KB-V1 MDR cells viability, CellTiter-Glo, 72 h | Potency, µM (titrated, usually from 46.1 µM), most hits filed as cytotoxic | 400,000 tested, 3.4% active | AID 1347076; note: % is set by controls: 0 for no effect and ±100 for the full control effect; nearly all actives have a fitted effect of over 60% in size
#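 Cells of the MDR subline KB-V1 are plated, dosed with compound at multiple concentrations, and incubated 72 h at 37 degrees C; CellTiter-Glo is then added and luminescence read after 10 min.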
# HT1080 IDH1KD tx: kills HT-1080 cells with IDH1 knockdown; HT-1080 IDH1 knockdown viability, ATP luminescence, 48 h; Potency, µM (titrated, usually from 46.1 µM), for inactives: top-dose activity, negative = toxicity, hits mostly cytotoxic; 360,000 tested, 2% active;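 note: 0% = DMSO wells and -100% = cell-free medium wells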
#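 IDH1KD HT-1080 cells, 750/well, RPMI + 5% FBS; compound pinned after 2 h settling; 48 h, 37 °C; CellTiter-Glo luminescence; % activity normalised to DMSO and no-cell wells; curves fitted, classed by r2 and efficacy.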
# The depositor's hits bear a star; i = inactive; u = inconclusive; x = no result shown; [ ] = another dose, or the depositor's remark. Sampled rows, rich in hits. Any-hit rate of the full collection: about 8%. Calls come from the whole dose curve; as a rule, active = well fitted curve in the direction sought with a large enough effect; inconclusive = small, poorly fitted or top-dose-only effect, or another doubt; inactive = no such curve, though single readings can be large; an effect the other way counts as inactive or inconclusive. Potency is the fitted concentration of half-maximal effect.
SMILES,HT1080NT lethal,KB-3-1 cytotox,SW480 rerep,MCF10A rerep,KB-V1 MDR tox,HT1080 IDH1KD tx
Fc1ccc(Nc2nc(Nc3ccc(F)cc3)nc(N3CCOCC3)n2)cc1,x,i,x,x,i,x
NC(=O)c1c(NC(=O)c2c(F)cccc2F)sc2c1CCN(Cc1ccccc1)C2,-2%,u,13%,26µM*,i,-5%
NNC(=O)c1oc2nc(-c3ccc(Cl)cc3)cc(-c3ccccc3)c2c1N,-21%,u,23µM*,8.2µM*,i,u
COc1ccc(-c2csc(NC(=O)c3ccccc3NS(=O)(=O)c3ccc(F)c(F)c3)n2)cc1,u,5.2µM*,u,13µM*,4.1µM*,1.6µM*
CCCC(=O)Nc1ccc(C(=O)Nc2cccc(OC)c2)cc1,8%,i,1%,1%,i,0%
Cc1ccc(C(=O)Nc2ccc(S(=O)(=O)N3CCCC3)cc2)o1,-13%,i,2%,-1%,u,-5%
CN(C)c1cc[n+](CCC(=O)Nc2cccc([N+](=O)[O-])c2N)cc1,14%,i,0%,-3%,i,9%
CCOC(=O)CN1C(=O)S/C(=C\c2ccc(-c3ccc(C(=O)O)c(Cl)c3)o2)C1=O,9%,i,0.65µM*,23µM*,i,5%
O=C(NCCC1=CCCCC1)C1CCC(CNS(=O)(=O)c2ccccc2)CC1 (stereo not drawn),1%,i,-92%,u,8.2µM*,4%
O=C(CCC1CCCCC1=O)c1ccccc1 (stereo not drawn),8%,i,2%,1%,i,15%
Cc1ccc(S(=O)(=O)O/N=C2\CCCc3ccccc32)cc1,-1%,i,-5%[9.22 µM],u,i,2%
Clc1ccc(/C=C\c2nccc3c2[nH]c2ccccc23)cc1,21µM*,i,9.2µM*,2.6µM*,u,18µM*
CC(NC(=O)C1CCN(C(=O)[C@@H]2Cc3ccccc3CN2C(=O)OC(C)(C)C)CC1)c1ccccc1 (stereo partly drawn),-5%,i,-3%,1%,i,-1%
CC(C)(C)c1ccc(C(=O)NC2(C(F)(F)F)NC(=O)N(CCc3ccccc3)C2=O)cc1 (stereo not drawn),x,i,x,x,i,x
COC(CNC(=O)c1ccc(N2CCc3ccccc32)c([N+](=O)[O-])c1)OC,6%,u,-3%,u,15µM*,3%
COC(=O)c1ccc(COc2ccc(/C=C(\C#N)c3nc4ccccc4[nH]3)cc2OC)o1,0%,i,5%,u,u,3%
O=C(Nc1ccccc1)Nc1nnc(-c2ccncc2)s1,x,18µM*,x,x,u,x
CCC(c1nnnn1Cc1ccco1)N(Cc1ccccc1OC)Cc1cc2cc(C)ccc2[nH]c1=O (stereo not drawn),u,i,-6%,u,13µM*,-6%[9.24 µM]
CC(=O)Nc1ccc(NC(=O)/C=C/c2ccc3c(c2)OCO3)cc1,u,i,0%,u,i,-19%
O=C1N/C(=C/c2cccn2-c2ccc(F)cc2)C(=O)N1Cc1ccccc1,u,i,0%,u,u,u
O=C(C1=C[C@@H](C2CC2)C[C@@H](OCc2ccc(CO)cc2)O1)N1CCN(Cc2ccccc2)CC1,2%,i,15%[9.22 µM],u,i,1%
CCCCCCCCOC(=O)C1=C(C)Nc2nnnn2C1c1cccs1 (stereo not drawn),u,u,16%,u,15µM*,u
CC(=O)NCCc1csc(-c2ccccc2)n1,10%,i,u,6.5µM*,i,0%
CC(=O)NC(Cc1cccc(C)c1)C(=O)NC1CCN(c2ncccc2[N+](=O)[O-])CC1 (stereo not drawn),4%,i,-3%,-4%,15µM*,0%

# Assay outcomes deposited in PubChem BioAssay by National Center for Advancing Translational Sciences (NCATS).
